This note sets out measurements from PubChem BioAssay AID1851 (National Center for Advancing Translational Sciences (NCATS), 2009).

About 4,000 (25%) of roughly 16,000 compounds were called active. Not shown: some 26% with an inconclusive outcome. A selection follows. Values without a mark were called inactive. Calls come from the whole dose curve; as a rule, active = well fitted curve in the direction sought with a large enough effect; inconclusive = small, poorly fitted or top-dose-only effect, or effect the other way; inactive = no such curve, though single readings can be large or run the other way.
% is set by controls: 0 for no effect and ±100 for the full control effect.

Cytochrome P450 2C9 (Homo sapiens), sequence (P11712 whole entry, looked up): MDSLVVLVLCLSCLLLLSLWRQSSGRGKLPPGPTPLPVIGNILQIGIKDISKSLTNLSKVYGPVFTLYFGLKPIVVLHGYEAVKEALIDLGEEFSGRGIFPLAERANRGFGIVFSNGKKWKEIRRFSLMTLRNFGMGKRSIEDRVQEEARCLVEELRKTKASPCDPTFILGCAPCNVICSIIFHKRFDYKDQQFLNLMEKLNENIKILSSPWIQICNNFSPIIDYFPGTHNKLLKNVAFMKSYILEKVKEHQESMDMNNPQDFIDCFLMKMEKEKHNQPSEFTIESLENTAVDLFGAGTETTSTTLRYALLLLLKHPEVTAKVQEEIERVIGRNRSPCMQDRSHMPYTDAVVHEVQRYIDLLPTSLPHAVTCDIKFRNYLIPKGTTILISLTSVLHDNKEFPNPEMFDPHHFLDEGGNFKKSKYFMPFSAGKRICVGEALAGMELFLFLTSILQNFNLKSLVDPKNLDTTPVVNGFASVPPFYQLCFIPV

The assay has as its target Cytochrome P450 2C9 (Homo sapiens) (UniProt P11712). In words: Cytochrome panel assay with activity outcomes. The note with it: recombinant CYP, pro-luciferin dealkylation, luminescence, p450-cyp2c9; series mostly up to 57.1 µM; activity, negative = inhibition: at the top concentration.
Consider `Cc1ccc(S(=O)(=O)N=Nc2c(O)[nH]c3cc(O)c(C(=O)O)cc23)cc1`, for which the “activity, negative = inhibition” value was 3.49% [at 11.4 µM].
On the same count and under the same terms, for `O=C1OC2CC3CC1CC(O)(C3)C2` (configuration not stated) the value was -15.4%.
In the case of `COc1cc2nc(N3CCN(C(=O)OCc4ccccc4)[C@H](C(=O)NC(C)(C)C)C3)nc(N)c2cc1OC`, the “activity, negative = inhibition” value was -9.68%.
The same measure, in the same setting: as for `Cc1ccc(C)c(S(=O)(=O)NC(C)C(=O)Nc2ccc(-c3nc4ccccc4s3)cc2)c1` (configuration not stated), the figure is 9.42%.
For `Clc1ccc(CC[C@H](Cn2ccnc2)Sc2c(Cl)cccc2Cl)cc1`, the AC50 is 0.0126 µM (active).
As to `COc1ccc(Oc2ncc3nc(-c4cccs4)c(=O)n(Cc4cccc(OC)c4)c3n2)cc1`, the AC50 is 1 µM (active).
For the molecule `COC(=O)N1CCC2(CC1)CN(c1ccccc1)C2`, the “activity, negative = inhibition” value was -14%.
On the same count and under the same terms, as for `N[C@]1(C(=O)O)CCc2cc(P(=O)(O)O)ccc21`, the figure is -9.65%.
On to `CC(=O)COC(=O)CCc1nc2ccccc2[nH]c1=O`, for which the “activity, negative = inhibition” value is -22.1%.
With `COC(=O)Cn1nc(-c2ccccc2)n(-c2ccccc2)c1=S`, the “activity, negative = inhibition” value is -24.6%.
The same measure, in the same setting: as for `Cn1cccc1CC(=O)N/N=C\c1cccs1`, the figure is -23.2%.
In the case of `O=C(NCCc1c[nH]c2ccccc12)[C@@H]1C[C@H]1[C@@H](NP(=O)(c1ccccc1)c1ccccc1)c1ccccc1`, the AC50 is 0.251 µM (active).
With `O=C(c1ccco1)N1CCN(C(=O)c2nn3cccnc3c2Cl)CC1`, the AC50 result was “inactive”.
As for `CCC(C)NC(=O)Cn1cnc2sc(C)cc2c1=O` (configuration not stated), the “activity, negative = inhibition” value is -1.84%.
The same measure, in the same setting: for `COc1ccc2[nH]cc(CCNc3cc(-c4cccc(C#N)c4)ncn3)c2c1` the value was -22.1% [at 2.29 µM]; for `C/C(CCN1CCCc2nc(C)c(C)cc21)=N\OC[C@@H](O)[C@@H]1O[C@@H]2OC(C)(C)O[C@@H]2[C@H]1O`, 2.31% [at 11.4 µM].
As to `CCOC(=O)C1C(=O)NC(C)C1c1ccccc1` (configuration not stated), the “activity, negative = inhibition” value was -20.7%.
Same read-out and setting: as for `COC(=O)N1CCC2(CCCN(Cc3ccccc3OC)C2)CC1`, the figure is -1.79%.
In the case of `Cc1cc(C)n(-c2nc3ccccc3c(=O)n2OCc2ccc(Cl)cc2)n1`, the AC50 is 5.62 µM (active).
In the case of `CCN1C(=O)[C@H]2[C@H]3[C@H](O)[C@H](O)C/C(=N/O[C@@H]4O[C@@H](COC(C)=O)[C@@H](OC(C)=O)[C@@H](OC(C)=O)[C@H]4OC(C)=O)[C@H]3CC[C@@H]2C1=O`, the activity, negative = inhibition is 23.1% [at 11.4 µM].
The same measure, in the same setting: as for `CCOC(=O)C1=C(C)NC(=O)N[C@@H]1c1coc2cc(C)cc(C)c2c1=O`, the figure is -14.5% [at 11.4 µM].
Still for that read-out and setting: as for `CS(=O)(=O)Nc1ccc([N+](=O)[O-])cc1OC1CCCCC1`, the figure is -25%.
Take `CS(=O)(=O)Nc1cccc(-c2nc(Nc3ccc(F)cc3)c3ccccc3n2)c1`: the activity, negative = inhibition was -24.2% [at 2.29 µM].
In the case of `NCS(=O)(=O)O`, the activity, negative = inhibition is -4.35% [at 11.4 µM].
In the case of `C/C(=N\NC(=O)c1ccc(Cl)cc1)c1cccc(NC(=O)C(C)C)c1`, the “activity, negative = inhibition” value was -11.6%.
As to `Cc1ccc(/C=N/n2c(COc3ccccc3)n[nH]c2=S)s1`, the AC50 was 4.47 µM (active).
With `Cn1ccnc1SCC(=O)Nc1sccc1C#N`, the AC50 was 8.91 µM (active).
Take `C[C@]12CC[C@H]3c4ccc(O)cc4CC[C@@H]3[C@H]1CC[C@@H]2OC(=O)CCC1CCCC1`: the activity, negative = inhibition was 17.9% [at 11.4 µM].
For `O=C(O)Cc1cc(I)c(Oc2ccc(O)c(I)c2)c(I)c1`, the AC50 (commonly the concentration at which the activity in the assay is half-maximal) was 5.01 µM (active).
Regarding `Cc1noc(NS(=O)(=O)c2cccc3c(N(C)C)cccc23)c1C`, the concentration at half-maximal activity (AC50) is 0.631 µM (active).
In the case of `OC(CCCN1CCCCC1)(c1ccccc1)c1ccccc1`, the activity, negative = inhibition was -4.74% [at 25.6 µM].
As to `O=C(CSc1nnc(-c2ccco2)n1-c1ccccc1)NCc1ccco1`, the “activity, negative = inhibition” value was -27%.
Consider `O=C(CSc1nc2ccccc2c(=O)n1CCCO)NCc1ccccc1`, for which the AC50 was 12.6 µM (active).
For `O=C1CC(NCCC2=CCCCC2)C(=O)N1c1cccc(Cl)c1Cl` (configuration not stated), the AC50 was 14.1 µM (active).
Still for that read-out and setting: as for `Cc1noc(NS(=O)(=O)c2ccc(N/C=C\C(=O)c3ccc4c(c3)OCO4)cc2)c1C`, the figure is 14.1 µM (active).
Consider `CSc1ccccc1NC(=O)CSCc1ccc(C)cc1`, for which the AC50 is 10 µM (active).
As for `NC(=S)c1ccc[n+]([C@@H]2O[C@@H](COP(=O)([O-])OP(=O)(O)OC[C@@H]3O[C@@H](n4cnc5c(N)ncnc54)[C@@H](OP(=O)(O)O)[C@H]3O)[C@@H](O)[C@H]2O)c1`, the “activity, negative = inhibition” value was -19.2%.
Regarding `O=C(c1ccccc1)c1ccc2nc(-c3ccc(NC(=O)c4ccccc4F)cc3)[nH]c2c1`, the AC50 is 4.47 µM (active).
Take `Cc1cc(Cc2cc(C)cc(C(C)(C)C)c2O)c(O)c(Cc2cc(C)cc(C(C)(C)C)c2O)c1`: the AC50 was 3.16 µM (active).
Still for that read-out and setting: for `COC(=O)c1ccc(NC(=O)c2ccccc2NS(=O)(=O)c2ccccc2)cc1` the value was 0.2 µM (active).
In the case of `Cc1ccc(N2C(=O)C(Cl)=C(NCc3ccccc3)C2=O)c(C)c1`, the half-maximal activity concentration (AC50) is 5.62 µM (active).
As to `O=C1C=C(NCC2CCCO2)C2(CCCCC2)O1` (configuration not stated), the “activity, negative = inhibition” value is -9.85%.
Still for that read-out and setting: for `CCNc1ncc2nc(-c3ccc(F)cc3)c(=O)n(CCOC)c2n1` the value was -4.26%; for `CN(C)c1ncc2nc(-c3cccs3)c(=O)n(C[C@H]3CCCO3)c2n1`, 6.79%.
Turning to `O=C(Cc1ccccc1)NC1CCN(S(=O)(=O)c2ccc(C(=O)O)cc2)CC1`, the “activity, negative = inhibition” value was -17.5%.
On the same count and under the same terms, for `COCCCNCC(=O)c1c(N)n(Cc2ccccc2)c(=O)n(C)c1=O` the value was -17.7%.
Same read-out and setting: for `NC(=O)CNC(=O)[C@@H]1CC2(CC(c3ccccc3)=NO2)CN1C(=O)c1ccc(Br)cc1` (some centres not stated) the value was -2.63%.
